Measurements from PubChem BioAssay (NCI).
The panel holds about 79,000 compounds, 15% with a hit somewhere; the sample as a whole holds those more often. Active and inactive are the calls of the source. Rule as the data show it: active = growth inhibition above about 70%; inactive = the rest.

Assays:
[1] = NCI Yeast Anticancer Drug Screen. Data for the rad50 strain (AID 155);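 also: 0% = growth of vehicle-only cultures of the same strain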; settings: S. cerevisiae rad50 strain growth inhibition, stronger effect = higher value
Method in brief: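 Genetically altered yeast (DNA repair pathway); compound treatment; growth inhibition vs vehicle ctrl.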

[2] = NCI Yeast Anticancer Drug Screen. Data for the mec2-1 strain (AID 157); settings: S. cerevisiae mec2-1 strain, stronger effect = higher value
Method in brief: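 Cells of the genetically defined mec2-1 yeast strain are incubated with test compound. Inhibition of growth is calculated against vehicle-treated controls.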

[3] = NCI Yeast Anticancer Drug Screen. Data for the sgs1 mgt1 strain (AID 161);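 also: 0% = growth of cultures given vehicle only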; settings: S. cerevisiae sgs1 mgt1 strain, stronger effect = higher value
Method in brief: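 Inhibition of yeast growth, normalised to vehicle-treated controls, is reported for a strain bearing genetic alterations in DNA damage repair.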

[4] = NCI Yeast Anticancer Drug Screen. Data for the cln2 rad14 strain (AID 165);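 also: 0% = growth equal to vehicle treated cultures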; settings: S. cerevisiae cln2 rad14 strain, stronger effect = higher value
Method in brief: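 The screen exposed genetically defined yeast (cln2 rad14) to test compounds and scored growth inhibition relative to vehicle-treated controls.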

[5] = NCI Yeast Anticancer Drug Screen. Data for the bub3 strain (AID 167); settings: S. cerevisiae bub3 mutant strain, stronger effect = higher value
Method in brief: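 Yeast carrying a defined mutation is treated with each compound, and growth is compared with that of vehicle-exposed cells to give inhibition.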

[6] = NCI Yeast Anticancer Drug Screen. Data for the mlh1 rad18 strain (AID 175); settings: S. cerevisiae mlh1 rad18 strain growth inhibition, stronger effect = higher value
Method in brief: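 Compound-treated yeast growth, normalised to vehicle controls. Strain bears defined DNA repair mutations.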

[7] = at 5.0 µM (retest, dose inferred, filed as 0.5)
[8] = at 50.0 µM (retest, dose inferred, filed as 5.0)

Measured: growth inhibition

Nc1cc(F)c2c(c1F)C(=O)c1cc(F)ccc1-2
inactive: [1]; [7] 15% | [2]; [7] 13% | [2]; at 50.0 µM 27.3% | [3]; [7] 2% | [3]; at 50.0 µM 55.4% | [4]; [7] 4% | [4]; [8] 41% | [4]; at 50.0 µM 26.5% | [5]; [7] 2% | [5]; at 50.0 µM 17.8% | [6]; [7] 5%
active: [1]; [8] 92% | [1]; at 50.0 µM 93.3% | [2]; [8] 70% | [3]; [8] 84% | [5]; [8] 72% | [6]; [8] 78% | [6]; at 50.0 µM 80.7%

CCOC(=O)/C(=C/c1ccc(Cl)cc1)N(CC)CC
inactive: [1]; [7] 16% | [1]; [8] 15% | [1]; at 50.0 µM 64.3% | [2]; [7] -21% | [2]; [8] 20% | [2]; at 50.0 µM 55.2% | [3]; [7] 2% | [3]; [8] 18% | [3]; at 50.0 µM 54.3% | [4]; [7] 43% | [4]; [8] 58% | [5]; [7] 9% | [5]; [8] 36% | [5]; at 50.0 µM 64.8% | [6]; [7] -13% | [6]; [8] -2% | [6]; at 50.0 µM 53.1%
active: [4]; at 50.0 µM 76.2%

O=C(O)/C(=C\c1cc(I)c(O)c(I)c1)c1ccc(I)cc1
active: [1]; at 50.0 µM 88.3% | [2]; [8] 70% | [2]; at 50.0 µM 80.6% | [3]; [8] 75% | [3]; at 50.0 µM 91.8% | [4]; [8] 70% | [4]; at 50.0 µM 82.7% | [6]; [8] 76% | [6]; at 50.0 µM 80.8%
inactive: [1]; [7] 3% | [1]; [8] 39% | [2]; [7] 42% | [3]; [7] 34% | [4]; [7] 19% | [5]; [7] 3% | [5]; [8] 59% | [5]; at 50.0 µM 48% | [6]; [7] 37%

Cc1ccc(NC(=O)CCc2nnc(N)n2N)cc1
inactive: [1]; [7] -2% | [1]; [8] -5% | [1]; at 50.0 µM -3.55% | [2]; [7] -1% | [2]; [8] 4% | [3]; [7] -6% | [3]; [8] 0% | [4]; [7] 0% | [4]; [8] 5% | [5]; [7] 4% | [5]; [8] 7% | [6]; [7] -4% | [6]; [8] -1%
active: [2]; at 50.0 µM 96.5% | [3]; at 50.0 µM 97.5% | [4]; at 50.0 µM 93.2% | [5]; at 50.0 µM 95% | [6]; at 50.0 µM 97.2%

COc1cc2c(cc1OC)NCC1COc3c(ccc(OC)c3OC)C1=N2 (configuration not stated)
inactive: [1]; [7] 12% | [1]; [8] 14% | [1]; at 50.0 µM -44.9% | [2]; [7] 14% | [2]; [8] 8% | [2]; at 50.0 µM -6.65% | [3]; [7] 15% | [3]; [8] 17% | [3]; at 50.0 µM -18.4% | [4]; [7] 19% | [4]; [8] 17% | [4]; at 50.0 µM 11.1% | [5]; [7] 17% | [5]; [8] 22% | [5]; at 50.0 µM 16% | [6]; [7] 12% | [6]; [8] 24% | [6]; at 50.0 µM -37.8%

O=C(C(=O)c1ccc(Cc2ccc(C(=O)C(=O)c3ccccc3)cc2)cc1)c1ccccc1
inactive: [1]; [7] -1% | [1]; [8] -20% | [1]; at 50.0 µM 6.45% | [2]; [7] 0% | [2]; [8] -4% | [2]; at 50.0 µM 6.4% | [3]; [7] 1% | [3]; [8] 1% | [3]; at 50.0 µM -15.6% | [4]; [7] 3% | [4]; [8] -17% | [4]; at 50.0 µM 27.4% | [5]; [7] 2% | [5]; [8] -22% | [5]; at 50.0 µM 0.8% | [6]; [7] 2% | [6]; [8] -17% | [6]; at 50.0 µM 12.2%

O=c1c(Cl)c(Cl)c(=O)c2sc3cc(Cl)ccc3[nH]c1=2
active: [1]; at 50.0 µM 95.5% | [2]; at 50.0 µM 95% | [3]; at 50.0 µM 88% | [4]; at 50.0 µM 95% | [5]; at 50.0 µM 95.5% | [6]; at 50.0 µM 96.9%
inactive: [1]; [7] 6% | [1]; [8] 51% | [2]; [7] 3% | [2]; [8] 27% | [3]; [7] -3% | [3]; [8] 46% | [4]; [7] 2% | [4]; [8] 7% | [5]; [7] 6% | [5]; [8] 19% | [6]; [7] 2% | [6]; [8] 59%

O=C1C=C(O)c2cc(Br)ccc2C1=O.[Ag]
active: [1]; [7] 99% | [1]; [8] 99% | [1]; at 50.0 µM 99.6% | [2]; [7] 100% | [2]; [8] 99% | [2]; at 50.0 µM 99.5% | [3]; [7] 100% | [3]; [8] 99% | [3]; at 50.0 µM 99.7% | [4]; [7] 99% | [4]; [8] 99% | [4]; at 50.0 µM 99.5% | [5]; [7] 100% | [5]; [8] 99% | [5]; at 50.0 µM 99.7% | [6]; [7] 99% | [6]; [8] 99% | [6]; at 50.0 µM 99.1%

Cc1ccc(NC(=S)SCc2ccc3c(c2)OCO3)cc1Br
inactive: [1]; [7] 46% | [2]; [7] 29% | [3]; [7] 55% | [4]; [7] 52% | [5]; [7] 58% | [6]; [7] 36%
active: [1]; [8] 96% | [1]; at 50.0 µM 89.8% | [2]; [8] 98% | [2]; at 50.0 µM 91.8% | [3]; [8] 98% | [3]; at 50.0 µM 91.9% | [4]; [8] 98% | [4]; at 50.0 µM 88.5% | [5]; [8] 99% | [5]; at 50.0 µM 91% | [6]; [8] 97% | [6]; at 50.0 µM 89.8%
